Screening data: PubChem BioAssay, National Center for Advancing Translational Sciences (NCATS)
Sampled rows, rich in hits. Any-hit rate of the full collection: about 19%.
TDP1 cell CPT: qHTS for Inhibitors of human tyrosyl-DNA phosphodiesterase 1 (TDP1): qHTS in cells in presence of CPT; chicken DT40 Tdp1-/-;hTDP1 cells + 20 nM CPT, ATP luminescence, 48 h; Potency, µM (doses to about 46.2 µM), for the others: at the top dose activity change, negative = growth inhibition, hits mostly inhibitors; 420,000 compounds, 12% hits; further: potency means the concentration at half of the fitted maximal effect; on the % scale 0 is the no-effect control and ±100 the full control effect; nearly all actives have a fitted effect of over 55% in size
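Cell growth measured by CellTiter-Glo luminescence after a minimum 48 h, 37 C compound exposure with 20 nM CPT in Tdp1-knockout DT40 cells stably expressing hTDP1, seeded 400/well; qHTS titration format.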
MCF10A rereplic: A quantitative high throughput screen for small molecules that induce DNA re-replication in MCF 10a normal breast cells | MCF 10A DNA re-replication, Hoechst nuclear intensity, 48 h | Potency, µM (doses to about 46.1 µM), for inactives: at the top dose activity, positive = re-replication, hits mostly activators | 350,000 compounds, 2.9% hits; further: potency means the concentration at half of the fitted maximal effect; % of control where 0% means no effect; nearly all actives have a fitted effect of over 50% in size
Chronic BCR inh: qHTS Assay to Find Inhibitors of Chronic Active B-Cell Receptor Signaling; 340,000 compounds, 0.05% hits; Potency, µM (highest dose often 46.1 µM), for the others: top-dose activity change, negative = inhibition, hits mostly inhibitors; AID 493014, 2011; ABC-DLBCL IkBa-CBG/CBR reporter, luminescence ratio, 4 h; active means well fitted inhibition curve with a large enough effect in the signal ratio, with a control signal flat, not every such curve was filed as active; inconclusive means small, poorly fitted or top-dose-only effect, or effect the other way, or a change in a side signal; the % refers to the signal ratio;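 further: potency means the concentration at half of the fitted maximal effect; plate controls were basal doxycycline-induced cells for no effect and cells given 10 µM MG132 for full effect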
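Concentration-response series (up to 46 uM) were applied to TMD8 dual-reporter cells for 4 h at 37C with doxycycline. Green/red ratio, after filter-overlap correction, defined %Activity; red signal alone was normalised to basal cells and zero luminescence.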
SW480 rerep: A quantitative high throughput screen for small molecules that induce DNA re-replication in SW480 colon adenocarcinoma cells; SW480 DNA re-replication, Hoechst DNA content imaging, 48 h; Potency, µM (doses to about 46.1 µM), for the others: at the highest dose re-replication activation, hits mostly activators; 340,000 compounds, 1.8% hits; AID 624297, 2012; further: potency means the concentration at half of the fitted maximal effect; % of control where 0% means no effect; nearly all actives have a fitted effect of over 55% in size
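DNA re-replication was detected as more nuclei of elevated Hoechst intensity after 48 hr exposure to compound (23 nL pinned per well of 250 cells).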
IL1B secr inh: qHTS for Inhibitors of Inflammasome Signaling: IL-1-beta AlphaLISA Primary Screen; THP-1 LPS/ATP IL-1B secretion, AlphaLISA, 16 h; hits give low values; activity change, % at 57.5 µM; 360,000 compounds, 4.7% hits; in the data active means activity change below about -50%; inconclusive means mostly about -30% to -49%; further: on the % scale 0 is the no-effect control and ±100 the full control effect
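THP-1 cells pretreated 1 hr with compounds (up to 57.5 uM final), then stimulated with LPS (250 ng/mL final) plus ATP (1.25 mM final); secreted IL-1B measured by AlphaLISA after 16 hr, decreased signal indicating inhibition.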
TDP1 cell noCPT: qHTS for Inhibitors of human tyrosyl-DNA phosphodiesterase 1 (TDP1): qHTS in cells in absence of CPT. AID 686978, 2013. DT40 Tdp1-/- hTDP1 cells, no CPT, ATP luminescence, 48 h. 420,000 compounds, 15% hits. Potency, µM (top dose mostly 46.2 µM), without a hit: at the top dose activity change, negative = growth inhibition, usual class: inhibitors; further: potency means the concentration at half of the fitted maximal effect; on the % scale 0 is the no-effect control and ±100 the full control effect; nearly all actives have a fitted effect of over 55% in size
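Camptothecin absent (DMSO only). Human TDP1-complemented DT40 knockout cells, 400 cells/well, 37 °C for minimum 48 hr; ATP measured via CellTiter-Glo, 30 min dark incubation, luminescence.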
Numbers without * were called inactive; ? = inconclusive; · = no result shown; ! = not active in a repeat; [ ] = dose if it differs, or a comment. Unless noted, the call rests on the fitted dose curve; in most records, active means well fitted curve in the direction sought with a large enough effect; inconclusive means small, poorly fitted or top-dose-only effect, or another doubt; inactive means no such curve, though single readings can be large; an effect the other way counts as inactive or inconclusive.

SMILES	TDP1 cell CPT	MCF10A rereplic	Chronic BCR inh	SW480 rerep	IL1B secr inh	TDP1 cell noCPT
C=CCS/C(=N\n1cnc2ccccc2c1=O)N1CCCCC1	26µM*	2%	9%	12%	18	18µM*
CN(CCO)c1cccc2c1S(=O)(=O)N[C@@H](Cc1ccccc1)CO2	-19%	·	·	·	-4	?
COc1ccc(CCNC(=O)c2cc3c(=O)n4ccccc4nc3n(CC3CCCO3)c2=N)cc1 (centres undefined)	21µM*	?	·	-35%	-10	26µM*
CN(C)c1ccc(/C=C\C=C/c2ccnc3ccccc23)cc1	0.079µM*	·	·	·	·	0.1µM*
CCOc1ccccc1CNC(=O)c1ccc(-c2nc(CSc3ccc(C)cc3)c(C)o2)cc1	9.2µM*	·	·	·	·	13µM*
CCOc1ccccc1C(=O)Nc1ccccc1-c1ccccc1	?	21µM*	-4%	14%	13	?
CCOC(=O)c1cc(-c2ccccc2)n(CCC(=O)N2CCN(c3ccccn3)CC2)c1C	15µM*	5%	-1%	1%	-9	21µM*
O=S(=O)(NCC(c1ccc2c(c1)OCO2)N1CCOCC1)c1ccccc1 (centres undefined)	-8%	0%	2%	3%	0	-19%
O=C(NCC1(c2ccccc2)CCCC1)C1(c2ccccc2)CCCC1	?	?	?	-1%[9.22 µM]	-22	?
COc1ccccc1NC(=O)C1CCN(C(=O)c2sc3nc[nH]c(=O)c3c2C)CC1	-9%	·	·	·	·	-12%
CN(C)c1ncnc2ccc(-c3cccnc3)cc12	12µM*	·	·	·	·	23µM*
CCOC(=O)[C@H]1[C@H]2COc3ccc(C)cc3[C@@H]2N2C(=O)CN(C)C(=O)[C@@]12C	-8%	-9%	·	-2%	35	-16%
Clc1ccc(OCCCNCc2ccccc2)c2ccccc12	?	1%	5%	-2%	?	?
O=c1[nH][nH]c(=O)c(Cl)c1Cl	-8%	-4%	·	7%	-14	-21%
Cc1cc(C)c(S(=O)(=O)c2c(C)cccc2C)c(OCC(C)C)n1	23µM*	-182%[0.0737 µM]	23%	0%	28	13µM*
Cc1ccc(-c2ccc(CN3C(C)C(=O)N(Cc4cn(CCC5OCCO5)nn4)CCS3(=O)=O)cc2)cc1 (centres undefined)	16µM*	·	·	·	-11	?
CCOC(=O)c1ccccc1S(=O)(=O)N1CCN(c2nc(-c3cccs3)nc3ccccc23)CC1	11µM*	·	·	·	·	11µM*
CC1(c2nnnn2-c2ccc3c(c2)OCCO3)CCC(=O)N1CC1CCCCC1 (centres undefined)	-16%	·	·	·	5	?
O=C(NNC(=O)c1ccncc1)Nc1cc(Cl)ccc1Cl	9%	-39%	·	-9%	18	-13%
CN1CCN(CCc2nc3cc(NC(=O)COc4ccc([N+](=O)[O-])cc4)ccc3n2C)CC1	-1%	0%	-1%	?	-19	-8%
COC(=O)c1ccc2nc(-c3ccc(OC)c(OC)c3)c(Cc3ccsc3)n2c1	16µM*	·	·	·	-2	23µM*
Cc1cc(C(=O)N/N=C/c2ccc(-c3cccc(Cl)c3Cl)o2)n[nH]1	?	?	?	9%	22	?
O=C(NCc1ccc(OC(F)(F)F)cc1)C1CC2Cn3c(nc4ccccc43)C2N1c1ccccc1 (centres undefined)	?	?	10%	-14%	-3	?
Cn1ccnc1Sc1nc(Nc2cccc(Cl)c2)nc(N2CCOCC2)n1	-1%	3%	5%	-12%	1	4%
COc1cc(Br)c(/C=C/c2ccc3cccc(O)c3n2)cc1OC	12µM*	0%	?	-15%	-6	13µM*
SMILES	TDP1 cell CPT	MCF10A rereplic	Chronic BCR inh	SW480 rerep	IL1B secr inh	TDP1 cell noCPT
COCCCn1cc(CN2CC(N3CCCCC3)CS2(=O)=O)nn1 (centres undefined)	1%	·	·	·	22	0%
CCOC(=O)C1=C(C)N(C[C@@H]2CC[C@@H](Cc3ccc4cc(OC)ccc4c3)O2)C(=O)NC1c1ccccc1 (some centres undefined)	21µM*	5%	-3%	3%	-20	?
CCc1ccc(OCC2NCCc3cc(OC)c(OC)cc32)cc1 (centres undefined)	?	-4%	?	0%	-15	18µM*
COc1ccc(NC(=O)C2(C)CCCN(C(C)C)C2)cc1F (centres undefined)	-12%	·	·	·	-2	-6%
COc1ccc(-c2cc(=O)oc3cc(OCC(=O)NCc4ccccn4)ccc23)cc1	?	-1%	-1%	-9%	-24	23µM*
O=C(Nc1cccc(C(=O)N2CCCCC2)c1)C1CCCCC1	-16%	3%	·	0%	14	-5%
CCc1cccc(NS(=O)(=O)c2csc(C(N)=O)c2)c1	-23%	?	0%	0%	26	15µM*
CN(CC(=O)Nc1ccc(C(N)=O)cc1)CC(=O)Nc1ccccc1Cl	1%	11%	0%	-11%	0	13%
CCc1ccc2ncc(C(=O)c3ccc(C)c(C)c3)c(N3CCC(C(N)=O)CC3)c2c1	23µM*	·	·	·	·	21µM*
NS(=O)(=O)c1cccc(NC(=O)/C=C/c2cccs2)c1	0%	-1%	?	-3%	-24	-1%
C[C@H](CO)N1C[C@H](C)[C@@H](CN(C)Cc2ccncc2)Oc2c(cccc2N(C)C)C1=O	3%	9%	?	1%	0	3%
O=C(COc1ccc(S(=O)(=O)NC2CCCCC2)cc1)N1CCN(c2cccc(Cl)c2)CC1	?	?	?	28%	-26	16µM*
O=C(CN1C(=O)NC2(CCCC2)C1=O)N1CCN(c2ccc(C(F)(F)F)cc2[N+](=O)[O-])CC1	13µM*	19%	·	-3%	-8	8.2µM*
COCCC(=O)N1CCCC(C(=O)c2ccc(C(F)(F)F)cc2)C1 (centres undefined)	-22%	-11%	-1%	-4%	44	-24%
CC1(C)[C@@H](OC(=O)CCC(=O)O)CC[C@@]2(C)[C@H]1CC[C@@]1(C)[C@H]2C(=O)C=C2[C@H]3C[C@](C)(C(=O)O)CC[C@]3(C)CC[C@@]21C	·	9%[20.6 µM]	·	-2%[20.6 µM]	·	·
